# From PubChem BioAssay (Tox21)
# Results filed as inconclusive are left out. Entries that show only a call come without a potency. Activity calls are given as the source filed them. The call rests on the fitted dose curve; in most records, active means well fitted curve in the direction sought with a large enough effect in the repeat runs; inconclusive means weak or mixed curves; inactive means no such curve, though single readings can be large; an effect the other way counts as inactive or inconclusive.
# Target: Cytochrome P450 1A2 (Homo sapiens) (UniProt P05177)
# Assay: Cytochrome P450 Family 1 Subfamily A Member 2 (CYP1A2) small molecule antagonists: luciferase reporter qHTS assay (AID 1671199)
# Details: P450-Glo CYP1A2 enzyme, luciferin luminescence, 1 h; series mostly up to 115 µM
# Outline: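 Compounds were incubated with CYP1A2 and a luminogenic proluciferin substrate for 10 min at room temperature before the reaction was started with NADPH regeneration solution. After 1 h, detection reagent was added and light output, proportional to CYP activity, was recorded.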
# Further: nearly all actives have a fitted effect of over 50% in size.
# Potency means the concentration at half of the fitted maximal effect.
# Chain of Cytochrome P450 1A2 (Homo sapiens) (P05177 whole entry, looked up): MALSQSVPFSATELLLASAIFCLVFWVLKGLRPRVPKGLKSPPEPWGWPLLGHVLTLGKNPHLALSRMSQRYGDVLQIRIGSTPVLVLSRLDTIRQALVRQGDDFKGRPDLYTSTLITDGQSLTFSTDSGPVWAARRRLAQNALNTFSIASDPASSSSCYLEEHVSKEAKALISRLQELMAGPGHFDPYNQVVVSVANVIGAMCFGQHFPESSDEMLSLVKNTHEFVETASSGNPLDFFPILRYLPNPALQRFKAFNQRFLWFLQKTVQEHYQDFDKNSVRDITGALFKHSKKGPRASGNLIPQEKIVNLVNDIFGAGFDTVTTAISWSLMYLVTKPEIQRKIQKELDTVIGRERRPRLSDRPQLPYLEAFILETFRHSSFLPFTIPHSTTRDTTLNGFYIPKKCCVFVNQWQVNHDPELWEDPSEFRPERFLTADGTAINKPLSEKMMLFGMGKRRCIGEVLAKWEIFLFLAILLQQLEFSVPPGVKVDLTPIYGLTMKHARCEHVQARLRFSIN
row,Compound,Potency
1,NC(=O)c1cc[n+](CC2=C(C(=O)[O-])N3C(=O)[C@@H](NC(=O)Cc4cccs4)[C@H]3SC2)cc1,inactive
2,Cc1ccc(Cl)c(OCC(O)CNC(C)(C)C)c1 (centres undefined),inactive
3,Cc1ccccc1CCO,inactive
4,CC(COc1ccccc1)NC(C)C(O)c1ccc(O)cc1 (centres undefined),17.4 µM (active)
5,O=C(c1ccco1)N1CCNCC1,inactive
6,C=CCCC,inactive
7,Cc1cc(C)n(CO)n1,inactive
8,CCCCCCCCCCCCN1CCOCC1,inactive
9,CCC(CC)C(=O)O,inactive
10,COc1ccc(C(=O)c2ccc(C)cc2)c(O)c1,20.2 µM (active)
11,COc1ccc(/C(C)=C/C(=O)O)c(OC)c1,inactive
12,CC(C)(C)NCC(O)COc1ccc(NC(=O)NC2CCCCC2)cc1 (centres undefined),inactive
13,COc1cccc([C@H](O)C2CCN(CCc3ccc(F)cc3)CC2)c1OC,inactive
14,CC1=C(C)C(=O)C(C(CCCCCC(=O)O)c2ccccc2)=C(C)C1=O (centres undefined),inactive
15,CCCCCCCCCCCCCCCCC(=O)O,inactive
16,S=c1[nH][nH]c(=S)s1,inactive
17,O=C(OCCOCCOCCOC(=O)c1ccccc1)c1ccccc1,17.8 µM (active)
18,CC[C@H](NC(C)C)[C@H](O)c1ccc(O)c2[nH]c(=O)ccc12,inactive
19,Cc1nc(C)c(C)nc1C,35.6 µM (active)
20,O=C(O)c1cc(C(=O)O)c(C(=O)O)cc1C(=O)O,inactive
21,CCOC(C)OCC,inactive
22,COC(=O)c1cc(Cl)ccc1[N+](=O)[O-],7.96 µM (active)
23,N#CCCCC(C#N)CCC#N (centres undefined),inactive
24,CCc1ccc2c(c1)C(=O)c1ccccc1C2=O,2.24 µM (active)
25,CC(O)CN (centres undefined),inactive

# Target: Voltage-gated inwardly rectifying potassium channel KCNH2 (Homo sapiens) (UniProt Q12809)
# Assay: Human Ether-a-go-go-Related Gene (hERG) channel small molecule antagonists: fluorescence cell-based qHTS assay (AID 1671200)
# Details: hERG-U2OS cells, FluxOR thallium flux fluorescence; series mostly up to 76.8 µM
# Outline: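 In this thallium-flux screen, overnight-cultured U2OS cells bearing the channel are dye-loaded in darkness for an hour, rested 10 min at room temperature, and then monitored kinetically at 480/540 nm for two minutes post-stimulus.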
# Chain of Voltage-gated inwardly rectifying potassium channel KCNH2 (Homo sapiens) (Q12809 whole entry, looked up): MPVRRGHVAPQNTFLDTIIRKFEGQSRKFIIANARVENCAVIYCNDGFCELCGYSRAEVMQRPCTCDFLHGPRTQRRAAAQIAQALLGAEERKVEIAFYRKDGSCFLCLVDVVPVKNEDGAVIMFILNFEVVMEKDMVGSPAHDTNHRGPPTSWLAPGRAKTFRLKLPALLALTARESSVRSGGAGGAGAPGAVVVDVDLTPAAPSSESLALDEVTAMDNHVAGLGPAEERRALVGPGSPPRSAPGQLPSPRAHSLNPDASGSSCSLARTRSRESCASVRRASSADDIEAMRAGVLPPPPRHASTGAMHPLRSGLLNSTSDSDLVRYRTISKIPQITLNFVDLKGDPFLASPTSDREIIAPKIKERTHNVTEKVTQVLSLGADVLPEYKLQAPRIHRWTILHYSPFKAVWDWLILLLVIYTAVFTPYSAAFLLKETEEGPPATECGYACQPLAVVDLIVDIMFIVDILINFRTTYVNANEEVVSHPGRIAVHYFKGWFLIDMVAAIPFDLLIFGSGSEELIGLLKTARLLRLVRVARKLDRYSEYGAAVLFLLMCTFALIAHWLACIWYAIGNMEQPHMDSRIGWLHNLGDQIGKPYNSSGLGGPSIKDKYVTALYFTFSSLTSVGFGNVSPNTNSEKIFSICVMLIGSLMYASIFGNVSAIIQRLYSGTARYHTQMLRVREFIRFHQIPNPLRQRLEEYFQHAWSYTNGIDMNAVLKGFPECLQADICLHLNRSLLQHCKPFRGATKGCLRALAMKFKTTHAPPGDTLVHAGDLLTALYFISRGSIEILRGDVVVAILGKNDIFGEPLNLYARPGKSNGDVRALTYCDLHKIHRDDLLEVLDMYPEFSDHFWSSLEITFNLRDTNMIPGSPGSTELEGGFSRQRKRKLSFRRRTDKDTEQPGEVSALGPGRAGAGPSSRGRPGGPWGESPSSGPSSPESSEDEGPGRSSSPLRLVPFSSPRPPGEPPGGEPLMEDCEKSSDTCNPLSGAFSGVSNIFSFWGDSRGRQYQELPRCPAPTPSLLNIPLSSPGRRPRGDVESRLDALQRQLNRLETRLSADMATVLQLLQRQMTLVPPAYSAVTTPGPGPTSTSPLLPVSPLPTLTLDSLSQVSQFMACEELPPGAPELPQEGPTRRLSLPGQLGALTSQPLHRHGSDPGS
row,Compound,Potency
1,NC(=O)c1cc[n+](CC2=C(C(=O)[O-])N3C(=O)[C@@H](NC(=O)Cc4cccs4)[C@H]3SC2)cc1,inactive
2,O=C(O)c1ccc2cc(O)ccc2c1,inactive
3,Cc1ccccc1CCO,inactive
4,O=P(c1ccccc1)(c1ccccc1)c1ccccc1,inactive
5,CC(COc1ccccc1)NC(C)C(O)c1ccc(O)cc1 (centres undefined),inactive
6,O=C(c1ccco1)N1CCNCC1,inactive
7,C=CCCC,inactive
8,Cc1cc(C)n(CO)n1,inactive
9,CCC(CC)C(=O)O,inactive
10,O=[N+]([O-])c1ccc(Cl)cc1Cl,inactive
11,COc1ccc(/C(C)=C/C(=O)O)c(OC)c1,inactive
12,CC(C)(C)NCC(O)COc1ccc(NC(=O)NC2CCCCC2)cc1 (centres undefined),inactive
13,C=C[Si]1(C)O[Si](C)(C=C)O[Si](C)(C=C)O[Si](C)(C=C)O1 (centres undefined),inactive
14,O=C(OCCN1CCOCC1)c1cccnc1Nc1cccc(C(F)(F)F)c1,10.7 µM (active)
15,CC1=C(C)C(=O)C(C(CCCCCC(=O)O)c2ccccc2)=C(C)C1=O (centres undefined),inactive
16,CCCCCCCCCCCCCCCCC(=O)O,inactive
17,Cc1ccc2c(Cl)cc(Cl)c(O)c2n1,inactive

row,Compound,Potency
1,S=c1[nH][nH]c(=S)s1,inactive
2,CO[C@@H]1COCC[C@@H]1N[C@@H]1CC[C@@](C(=O)N2CCc3ncc(C(F)(F)F)cc3C2)(C(C)C)C1,inactive
3,O=C(OCCOCCOCCOC(=O)c1ccccc1)c1ccccc1,inactive
4,CC[C@H](NC(C)C)[C@H](O)c1ccc(O)c2[nH]c(=O)ccc12,inactive
5,CC(C)NC(=O)c1ccccc1N,inactive
6,O=C(Cl)c1ccc(F)c(Cl)c1,inactive
7,C/C(=C(\CCO)SS/C(CCO)=C(\C)N(C=O)Cc1cnc(C)nc1N)N(C=O)Cc1cnc(C)nc1N,inactive
8,Cc1nc(C)c(C)nc1C,inactive
9,O=C(O)c1cc(C(=O)O)c(C(=O)O)cc1C(=O)O,inactive
10,CCOC(OCC)OCC,inactive
11,CC(=O)CC/C=C(\C)CC/C=C(\C)CC/C=C(\C)CCC=C(C)C,inactive
12,CO[C@@H]1[C@@H](O[C@@H]2O[C@H](C)[C@@H](O[C@H]3C[C@@](C)(O)[C@@H](O)[C@H](C)O3)[C@H](N(C)C)[C@H]2O)[C@@H](CC=O)C[C@@H](C)[C@@H](O[C@@H]2CC[C@H](N(C)C)[C@@H](C)O2)/C=C/C=C/C[C@@H](C)OC(=O)C[C@H]1OC(C)=O,inactive
13,CCOC(C)OCC,inactive
14,COC(=O)c1cc(Cl)ccc1[N+](=O)[O-],inactive
15,N#CCCCC(C#N)CCC#N (centres undefined),inactive
16,CC(O)CN (centres undefined),inactive
17,Clc1nc2ccccc2nc1Cl,inactive
